Tests used:
[1] = test system: Epidermal growth factor receptor (Homo sapiens), P00533 [T790M]; details: at 1 µM
[2] = test system: Epidermal growth factor receptor (Homo sapiens), P00533 [L858R,T790M]; details: at 0.1 µM
[3] = test system: Epidermal growth factor receptor (Homo sapiens), P00533 [L858R,T790M]; details: at 1 µM
[4] = target: Ephrin type-A receptor 2 (Homo sapiens) (UniProt P29317); details: at 0.1 µM
[5] = target: Ephrin type-A receptor 2 (Homo sapiens) (UniProt P29317); details: at 1 µM
[6] = target: T1, Ephrin type-A receptor 3 (Homo sapiens) (UniProt P29320); details: at 0.1 µM
T1 sequence (whole entry): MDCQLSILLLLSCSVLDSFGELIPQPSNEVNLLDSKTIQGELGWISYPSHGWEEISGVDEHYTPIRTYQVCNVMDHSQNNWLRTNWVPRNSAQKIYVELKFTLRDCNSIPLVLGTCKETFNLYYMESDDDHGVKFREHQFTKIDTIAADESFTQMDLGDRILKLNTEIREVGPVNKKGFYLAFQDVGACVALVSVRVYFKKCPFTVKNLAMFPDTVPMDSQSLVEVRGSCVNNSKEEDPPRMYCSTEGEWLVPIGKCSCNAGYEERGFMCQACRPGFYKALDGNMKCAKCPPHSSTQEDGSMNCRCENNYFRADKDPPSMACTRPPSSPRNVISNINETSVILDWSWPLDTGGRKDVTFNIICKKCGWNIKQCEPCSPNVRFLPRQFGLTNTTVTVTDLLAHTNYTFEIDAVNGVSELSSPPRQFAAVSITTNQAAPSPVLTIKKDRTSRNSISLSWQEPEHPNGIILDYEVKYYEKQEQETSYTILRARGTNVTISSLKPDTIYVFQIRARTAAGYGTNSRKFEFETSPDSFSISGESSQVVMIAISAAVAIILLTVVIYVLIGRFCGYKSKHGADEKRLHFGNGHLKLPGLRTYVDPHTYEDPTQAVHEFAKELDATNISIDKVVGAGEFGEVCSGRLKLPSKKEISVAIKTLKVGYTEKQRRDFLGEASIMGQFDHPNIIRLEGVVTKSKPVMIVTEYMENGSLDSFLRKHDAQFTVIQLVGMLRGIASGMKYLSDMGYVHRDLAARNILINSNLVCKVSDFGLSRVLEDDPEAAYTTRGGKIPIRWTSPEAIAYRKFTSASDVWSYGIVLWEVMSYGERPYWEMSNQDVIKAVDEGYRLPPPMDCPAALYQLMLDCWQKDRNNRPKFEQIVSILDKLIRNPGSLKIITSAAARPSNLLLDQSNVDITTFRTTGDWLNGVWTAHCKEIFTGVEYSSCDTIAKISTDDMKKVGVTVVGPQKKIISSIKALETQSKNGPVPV

[7] = target: T1, Ephrin type-A receptor 3 (Homo sapiens); details: at 1 µM
[8] = target: Ephrin type-A receptor 4 (Homo sapiens) (UniProt P54764); details: at 0.1 µM
[9] = target: Ephrin type-A receptor 4 (Homo sapiens) (UniProt P54764); details: at 1 µM
[10] = target: T2, Ephrin type-B receptor 2 (Homo sapiens) (UniProt P29323); details: at 0.1 µM
T2 sequence (whole entry): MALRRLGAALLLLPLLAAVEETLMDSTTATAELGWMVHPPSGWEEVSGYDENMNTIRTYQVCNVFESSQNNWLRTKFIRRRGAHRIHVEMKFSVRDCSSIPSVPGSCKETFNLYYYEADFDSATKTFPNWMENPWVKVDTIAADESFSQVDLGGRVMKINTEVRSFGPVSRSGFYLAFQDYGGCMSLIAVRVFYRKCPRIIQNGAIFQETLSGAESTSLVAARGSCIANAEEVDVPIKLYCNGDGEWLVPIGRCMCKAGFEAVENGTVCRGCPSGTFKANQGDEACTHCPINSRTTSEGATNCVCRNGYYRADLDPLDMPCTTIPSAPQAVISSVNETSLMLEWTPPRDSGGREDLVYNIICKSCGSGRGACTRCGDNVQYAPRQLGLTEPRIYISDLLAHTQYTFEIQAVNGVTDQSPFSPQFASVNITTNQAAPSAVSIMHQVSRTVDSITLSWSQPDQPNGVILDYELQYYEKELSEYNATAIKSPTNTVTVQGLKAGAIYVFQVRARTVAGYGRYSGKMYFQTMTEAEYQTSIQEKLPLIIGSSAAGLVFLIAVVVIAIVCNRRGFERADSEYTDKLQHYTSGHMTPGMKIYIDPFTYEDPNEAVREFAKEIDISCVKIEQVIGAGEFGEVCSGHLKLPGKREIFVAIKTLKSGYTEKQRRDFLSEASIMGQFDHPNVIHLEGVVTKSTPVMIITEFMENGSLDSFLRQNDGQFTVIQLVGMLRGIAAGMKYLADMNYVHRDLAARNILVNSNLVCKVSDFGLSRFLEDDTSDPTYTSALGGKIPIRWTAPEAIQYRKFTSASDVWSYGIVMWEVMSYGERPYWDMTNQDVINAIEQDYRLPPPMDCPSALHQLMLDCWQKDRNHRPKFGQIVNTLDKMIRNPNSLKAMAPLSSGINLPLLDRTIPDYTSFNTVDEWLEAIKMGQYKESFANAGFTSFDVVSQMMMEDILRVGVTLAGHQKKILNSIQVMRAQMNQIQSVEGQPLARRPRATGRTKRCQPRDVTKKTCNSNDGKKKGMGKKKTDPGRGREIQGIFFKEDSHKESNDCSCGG

[11] = target: T2, Ephrin type-B receptor 2 (Homo sapiens); details: at 1 µM
[12] = target: T3, Ephrin type-B receptor 3 (Homo sapiens) (UniProt P54753); details: at 0.1 µM
T3 sequence (whole entry): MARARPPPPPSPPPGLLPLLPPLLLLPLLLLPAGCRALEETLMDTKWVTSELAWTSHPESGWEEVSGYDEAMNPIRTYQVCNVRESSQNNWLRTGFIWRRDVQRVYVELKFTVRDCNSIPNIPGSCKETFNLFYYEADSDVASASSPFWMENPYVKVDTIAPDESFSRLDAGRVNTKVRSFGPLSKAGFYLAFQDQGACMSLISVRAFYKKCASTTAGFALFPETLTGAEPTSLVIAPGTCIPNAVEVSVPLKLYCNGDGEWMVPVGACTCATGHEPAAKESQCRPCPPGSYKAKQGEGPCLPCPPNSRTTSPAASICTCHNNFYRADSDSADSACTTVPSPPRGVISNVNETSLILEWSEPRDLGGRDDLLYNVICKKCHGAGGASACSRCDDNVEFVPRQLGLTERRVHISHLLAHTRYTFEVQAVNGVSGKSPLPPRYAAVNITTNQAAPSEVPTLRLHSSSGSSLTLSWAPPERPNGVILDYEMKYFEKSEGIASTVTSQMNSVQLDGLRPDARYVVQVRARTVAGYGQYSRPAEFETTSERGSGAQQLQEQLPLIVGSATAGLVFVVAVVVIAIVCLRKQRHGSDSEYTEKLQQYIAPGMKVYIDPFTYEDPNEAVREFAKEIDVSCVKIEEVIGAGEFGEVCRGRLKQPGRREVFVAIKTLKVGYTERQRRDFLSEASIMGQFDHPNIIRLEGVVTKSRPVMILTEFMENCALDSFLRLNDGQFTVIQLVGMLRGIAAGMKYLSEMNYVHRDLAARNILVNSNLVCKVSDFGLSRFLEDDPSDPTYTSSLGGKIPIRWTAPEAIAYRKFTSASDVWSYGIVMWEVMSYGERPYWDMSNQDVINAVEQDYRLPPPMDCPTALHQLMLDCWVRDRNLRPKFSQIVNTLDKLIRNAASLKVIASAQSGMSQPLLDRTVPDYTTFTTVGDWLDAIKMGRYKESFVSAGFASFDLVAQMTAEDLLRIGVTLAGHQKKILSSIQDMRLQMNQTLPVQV

[13] = target: T3, Ephrin type-B receptor 3 (Homo sapiens); details: at 1 µM
[14] = target: T4, Ephrin type-B receptor 4 (Homo sapiens) (UniProt P54760); details: at 0.1 µM
T4 sequence (whole entry): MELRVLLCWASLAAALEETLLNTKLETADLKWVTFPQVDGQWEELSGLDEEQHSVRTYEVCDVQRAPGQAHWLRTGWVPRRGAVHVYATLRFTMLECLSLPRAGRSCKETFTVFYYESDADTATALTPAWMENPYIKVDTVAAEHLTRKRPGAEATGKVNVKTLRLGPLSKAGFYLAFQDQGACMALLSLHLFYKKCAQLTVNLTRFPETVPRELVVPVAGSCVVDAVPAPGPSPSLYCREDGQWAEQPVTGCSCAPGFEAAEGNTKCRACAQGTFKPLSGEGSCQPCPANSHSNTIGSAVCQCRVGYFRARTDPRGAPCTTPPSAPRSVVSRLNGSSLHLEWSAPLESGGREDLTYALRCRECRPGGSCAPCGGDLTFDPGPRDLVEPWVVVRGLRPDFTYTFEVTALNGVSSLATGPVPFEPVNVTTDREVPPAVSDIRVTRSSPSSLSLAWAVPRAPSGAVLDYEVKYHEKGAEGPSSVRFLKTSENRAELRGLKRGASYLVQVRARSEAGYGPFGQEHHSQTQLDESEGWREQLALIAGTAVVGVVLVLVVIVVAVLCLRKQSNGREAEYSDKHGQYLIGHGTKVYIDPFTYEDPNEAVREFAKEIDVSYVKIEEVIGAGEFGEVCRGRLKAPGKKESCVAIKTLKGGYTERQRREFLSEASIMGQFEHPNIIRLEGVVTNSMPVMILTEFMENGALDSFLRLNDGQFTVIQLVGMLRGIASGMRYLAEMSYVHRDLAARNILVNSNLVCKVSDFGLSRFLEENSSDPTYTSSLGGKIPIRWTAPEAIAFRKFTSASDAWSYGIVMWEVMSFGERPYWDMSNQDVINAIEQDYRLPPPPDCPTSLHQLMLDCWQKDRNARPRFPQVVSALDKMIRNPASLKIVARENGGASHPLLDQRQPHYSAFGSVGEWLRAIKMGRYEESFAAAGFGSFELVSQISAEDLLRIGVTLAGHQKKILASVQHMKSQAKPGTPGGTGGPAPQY

[15] = target: T4, Ephrin type-B receptor 4 (Homo sapiens); details: at 1 µM
[16] = target: Receptor tyrosine-protein kinase erbB-2 (Homo sapiens) (UniProt P04626); details: at 0.1 µM
[17] = target: Receptor tyrosine-protein kinase erbB-2 (Homo sapiens) (UniProt P04626); details: at 1 µM
[18] = target: Receptor tyrosine-protein kinase erbB-4 (Homo sapiens) (UniProt Q15303); details: at 0.1 µM
[19] = target: Receptor tyrosine-protein kinase erbB-4 (Homo sapiens) (UniProt Q15303); details: at 1 µM
[20] = target: Tyrosine-protein kinase Fer (Homo sapiens) (UniProt P16591); details: at 0.1 µM;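 also: reported figures are averaged percent inhibition of FER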

Sequence of Receptor tyrosine-protein kinase erbB-2 (Homo sapiens) (P04626 whole entry): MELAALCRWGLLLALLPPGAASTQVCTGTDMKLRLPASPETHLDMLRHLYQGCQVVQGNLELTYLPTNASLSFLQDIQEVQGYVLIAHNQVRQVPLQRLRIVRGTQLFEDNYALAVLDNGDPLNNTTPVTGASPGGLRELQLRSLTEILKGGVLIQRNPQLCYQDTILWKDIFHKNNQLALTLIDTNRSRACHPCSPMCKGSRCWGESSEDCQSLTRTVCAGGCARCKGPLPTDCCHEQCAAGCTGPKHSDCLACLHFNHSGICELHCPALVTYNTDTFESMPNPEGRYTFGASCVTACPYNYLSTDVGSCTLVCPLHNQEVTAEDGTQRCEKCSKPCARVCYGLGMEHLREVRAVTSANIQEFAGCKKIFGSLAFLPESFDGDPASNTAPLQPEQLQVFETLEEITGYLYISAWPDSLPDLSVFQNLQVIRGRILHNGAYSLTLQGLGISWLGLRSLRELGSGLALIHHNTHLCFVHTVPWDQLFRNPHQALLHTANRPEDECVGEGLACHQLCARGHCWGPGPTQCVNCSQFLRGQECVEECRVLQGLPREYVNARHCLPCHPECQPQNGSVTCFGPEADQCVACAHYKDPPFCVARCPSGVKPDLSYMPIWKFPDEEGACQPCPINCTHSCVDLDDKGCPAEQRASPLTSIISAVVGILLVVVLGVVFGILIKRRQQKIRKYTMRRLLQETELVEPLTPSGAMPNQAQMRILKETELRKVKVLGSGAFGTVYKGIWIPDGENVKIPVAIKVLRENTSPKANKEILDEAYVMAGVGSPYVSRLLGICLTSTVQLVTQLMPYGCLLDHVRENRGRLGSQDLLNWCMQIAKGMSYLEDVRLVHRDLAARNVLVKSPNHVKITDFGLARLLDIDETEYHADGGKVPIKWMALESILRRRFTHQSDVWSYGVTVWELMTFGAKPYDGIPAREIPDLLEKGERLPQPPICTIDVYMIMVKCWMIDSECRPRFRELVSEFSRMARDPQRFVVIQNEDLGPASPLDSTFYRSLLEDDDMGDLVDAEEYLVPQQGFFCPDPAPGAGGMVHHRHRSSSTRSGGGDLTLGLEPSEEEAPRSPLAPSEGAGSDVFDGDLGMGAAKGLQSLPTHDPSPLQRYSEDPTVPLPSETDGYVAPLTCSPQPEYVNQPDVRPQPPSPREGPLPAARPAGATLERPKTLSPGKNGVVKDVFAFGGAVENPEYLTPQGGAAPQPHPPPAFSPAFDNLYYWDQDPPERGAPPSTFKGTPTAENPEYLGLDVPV
Sequence of Epidermal growth factor receptor (Homo sapiens), P00533 [T790M] (P00533 whole entry T790M): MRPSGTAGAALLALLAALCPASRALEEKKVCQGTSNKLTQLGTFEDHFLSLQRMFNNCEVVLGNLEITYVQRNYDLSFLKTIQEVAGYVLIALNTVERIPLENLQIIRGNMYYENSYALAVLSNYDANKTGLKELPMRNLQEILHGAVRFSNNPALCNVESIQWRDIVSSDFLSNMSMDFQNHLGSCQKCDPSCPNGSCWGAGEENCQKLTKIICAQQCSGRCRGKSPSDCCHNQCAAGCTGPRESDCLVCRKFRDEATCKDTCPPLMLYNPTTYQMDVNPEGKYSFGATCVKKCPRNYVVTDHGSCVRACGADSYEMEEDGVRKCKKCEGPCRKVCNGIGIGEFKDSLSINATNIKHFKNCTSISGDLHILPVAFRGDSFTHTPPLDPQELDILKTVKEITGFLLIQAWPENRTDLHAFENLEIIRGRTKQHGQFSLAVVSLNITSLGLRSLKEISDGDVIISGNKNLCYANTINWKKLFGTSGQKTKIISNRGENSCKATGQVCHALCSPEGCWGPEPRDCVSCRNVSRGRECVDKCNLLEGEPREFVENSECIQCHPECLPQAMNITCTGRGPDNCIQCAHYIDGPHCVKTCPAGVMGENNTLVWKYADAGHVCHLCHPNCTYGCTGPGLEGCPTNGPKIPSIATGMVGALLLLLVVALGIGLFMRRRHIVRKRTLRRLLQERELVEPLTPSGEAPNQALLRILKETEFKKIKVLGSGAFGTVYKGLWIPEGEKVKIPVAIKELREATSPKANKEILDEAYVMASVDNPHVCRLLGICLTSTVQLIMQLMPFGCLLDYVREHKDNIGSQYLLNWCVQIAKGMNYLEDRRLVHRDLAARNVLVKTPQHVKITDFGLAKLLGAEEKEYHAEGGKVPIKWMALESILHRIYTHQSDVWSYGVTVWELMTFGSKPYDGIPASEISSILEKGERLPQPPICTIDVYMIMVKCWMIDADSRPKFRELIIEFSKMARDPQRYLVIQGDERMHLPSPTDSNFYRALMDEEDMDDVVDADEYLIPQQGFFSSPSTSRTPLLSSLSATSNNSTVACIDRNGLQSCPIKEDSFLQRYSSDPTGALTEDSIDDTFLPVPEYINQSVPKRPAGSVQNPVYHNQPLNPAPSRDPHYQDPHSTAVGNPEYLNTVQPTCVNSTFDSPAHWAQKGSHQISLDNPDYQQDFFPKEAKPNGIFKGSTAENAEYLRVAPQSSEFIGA
Sequence of Epidermal growth factor receptor (Homo sapiens), P00533 [L858R,T790M] (P00533 whole entry T790M/L858R, looked up): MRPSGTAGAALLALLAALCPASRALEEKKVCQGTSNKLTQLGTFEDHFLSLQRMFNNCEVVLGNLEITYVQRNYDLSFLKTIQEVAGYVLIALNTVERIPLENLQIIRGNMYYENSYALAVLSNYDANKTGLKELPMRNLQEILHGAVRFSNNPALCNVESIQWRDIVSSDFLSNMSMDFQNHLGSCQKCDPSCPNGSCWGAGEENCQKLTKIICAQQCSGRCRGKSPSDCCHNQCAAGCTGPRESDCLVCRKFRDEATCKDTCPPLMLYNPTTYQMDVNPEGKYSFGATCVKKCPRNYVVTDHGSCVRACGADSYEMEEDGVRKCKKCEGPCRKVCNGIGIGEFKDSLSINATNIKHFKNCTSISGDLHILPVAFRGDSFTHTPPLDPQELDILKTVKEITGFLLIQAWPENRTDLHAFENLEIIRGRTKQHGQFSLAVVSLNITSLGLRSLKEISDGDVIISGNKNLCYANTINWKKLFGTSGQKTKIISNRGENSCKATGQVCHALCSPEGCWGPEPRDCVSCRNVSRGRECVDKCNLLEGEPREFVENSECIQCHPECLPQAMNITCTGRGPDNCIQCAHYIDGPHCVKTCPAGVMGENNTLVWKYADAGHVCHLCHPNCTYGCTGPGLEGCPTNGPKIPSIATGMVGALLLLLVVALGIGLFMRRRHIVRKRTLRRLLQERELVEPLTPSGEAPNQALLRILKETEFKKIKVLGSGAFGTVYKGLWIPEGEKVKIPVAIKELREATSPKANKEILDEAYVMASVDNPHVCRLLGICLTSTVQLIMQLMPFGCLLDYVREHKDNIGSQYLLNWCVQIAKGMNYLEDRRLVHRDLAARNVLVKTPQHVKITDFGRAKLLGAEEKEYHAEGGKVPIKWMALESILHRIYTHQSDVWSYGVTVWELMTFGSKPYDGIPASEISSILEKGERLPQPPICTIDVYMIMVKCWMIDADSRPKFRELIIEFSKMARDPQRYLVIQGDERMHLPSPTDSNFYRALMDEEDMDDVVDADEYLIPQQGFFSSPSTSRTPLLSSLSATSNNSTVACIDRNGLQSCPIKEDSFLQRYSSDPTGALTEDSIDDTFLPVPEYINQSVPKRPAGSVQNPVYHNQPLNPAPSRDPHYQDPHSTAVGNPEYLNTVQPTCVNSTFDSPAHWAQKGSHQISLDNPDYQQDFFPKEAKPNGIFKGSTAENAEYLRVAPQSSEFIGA
Sequence of Ephrin type-A receptor 4 (Homo sapiens) (P54764 whole entry): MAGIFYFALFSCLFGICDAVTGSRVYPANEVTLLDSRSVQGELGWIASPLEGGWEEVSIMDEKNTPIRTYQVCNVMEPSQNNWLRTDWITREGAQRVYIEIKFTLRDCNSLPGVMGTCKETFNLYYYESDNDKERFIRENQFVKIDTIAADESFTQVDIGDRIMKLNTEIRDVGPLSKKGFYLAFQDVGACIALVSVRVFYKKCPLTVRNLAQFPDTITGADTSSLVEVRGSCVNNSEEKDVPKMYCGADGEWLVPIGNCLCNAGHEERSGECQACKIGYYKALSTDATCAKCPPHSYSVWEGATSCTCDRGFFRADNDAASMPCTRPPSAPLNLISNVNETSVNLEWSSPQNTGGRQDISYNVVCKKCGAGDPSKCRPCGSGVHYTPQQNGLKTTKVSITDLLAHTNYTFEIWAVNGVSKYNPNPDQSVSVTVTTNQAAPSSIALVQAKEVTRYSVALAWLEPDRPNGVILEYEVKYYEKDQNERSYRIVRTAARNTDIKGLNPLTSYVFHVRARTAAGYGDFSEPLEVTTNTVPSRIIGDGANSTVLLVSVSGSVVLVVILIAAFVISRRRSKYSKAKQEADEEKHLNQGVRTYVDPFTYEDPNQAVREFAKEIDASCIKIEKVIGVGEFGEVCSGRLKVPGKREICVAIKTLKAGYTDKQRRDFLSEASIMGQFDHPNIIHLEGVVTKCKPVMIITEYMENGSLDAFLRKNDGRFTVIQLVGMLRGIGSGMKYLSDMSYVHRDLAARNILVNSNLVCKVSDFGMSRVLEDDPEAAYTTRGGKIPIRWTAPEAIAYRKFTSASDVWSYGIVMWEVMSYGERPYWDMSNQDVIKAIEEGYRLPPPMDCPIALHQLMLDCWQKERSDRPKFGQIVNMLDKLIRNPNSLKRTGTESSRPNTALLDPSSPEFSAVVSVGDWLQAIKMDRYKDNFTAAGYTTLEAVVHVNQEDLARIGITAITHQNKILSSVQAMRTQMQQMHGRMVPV

Structure (SMILES) | inhibition [1] | inhibition [2] | inhibition [3] | inhibition [4] | inhibition [5] | inhibition [6] | inhibition [7] | inhibition [8] | inhibition [9] | inhibition [10] | inhibition [11] | inhibition [12] | inhibition [13] | inhibition [14] | inhibition [15] | inhibition [16] | inhibition [17] | inhibition [18] | inhibition [19] | inhibition [20]
CCn1c(-c2nonc2N)nc2cncc(C(=O)N3CCNCC3)c21 | 3.72% | 0.98% | 3.56% | 1.29% | 1.16% | 3.57% | 2.79% | 9.14% | 11.3% | 10.1% | 7.73% | 3.36% | 3.77% | 2.94% | 3.87% | 38.2% | 2.97% | 9.03% | 10.6% | 1.53%
CCn1c(-c2nonc2N)nc2c(C#CC(C)(C)O)nc(OC[C@@H](N)c3ccccc3)cc21 | -1.79% | -0.23% | 0.54% | -1.19% | 0.2% | -1.62% | 7.71% | -5.47% | 6.31% | 5% | 12.1% | 0.34% | -0.22% | -2.4% | 1.73% | -1.67% | -0.37% | -4.79% | -4.06% | –
COc1ccc2cc(-c3c(-c4ccncc4)nc(-c4ccc([S+](C)[O-])cc4)n3C)ccc2c1 (centres undefined) | -0.54% | 1.75% | 0.88% | 1.69% | 1.61% | 3.89% | 5.2% | -2.82% | 8.03% | 3.58% | 6.51% | 5.38% | 4.12% | 2.71% | 6.99% | 2.07% | -0.38% | 12.1% | 23.1% | 1.4%
CS(=O)(=O)CCN(CC#N)Cc1ccc(-c2ccc3ncnc(Nc4ccc(OCc5cccc(F)c5)c(Cl)c4)c3c2)o1 | 5.17% | -1.28% | 0.73% | -5.85% | -5.32% | -2.74% | -2.11% | 1.75% | 5.59% | 6.06% | 4.79% | -1.45% | -0.8% | -2.59% | -3.31% | 12.4% | 66.7% | 33.6% | 73.8% | -0.11%
